Most compounds without a hit are left out; they make up all but 22% or so of the library.
Pf growth 96h: inhibits malaria parasite growth, 96 h | P. falciparum luciferase reporter growth, 96 h | Potency, µM (titrated, usually from 28.7 µM), usual class: inhibitors | hit rate 6.9% among 320,000 | AID 504834
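Two-generation exposure (96 h) targets delayed-death phenotype. Reporter parasites carrying integrated firefly luciferase, in red cells at 2% hematocrit and 0.05% parasitemia final, kept at 37 C, 5% CO2; luminescence loss indicates inhibition.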
CHX counter: counter-screen for Shiga toxin inhibitors: cycloheximide protein synthesis inhibition; cell reporter, cycloheximide protein synthesis inhibition counterscreen; max response, %; hit rate 12% among 300,000; AID 2314; in the data active = max response mostly above about 13%, no sharp cut-off; inactive = mostly below about 14%; also: read at 38.3 µM for the half of the compounds with a filed dose
Pf growth 48h: inhibits P. falciparum growth in the first generation, 48 h; P. falciparum luciferase growth in erythrocytes, 48 h; AID 504832; hit rate 5.9% among 310,000; Potency, µM (highest dose often 28.7 µM), most hits filed as inhibitors
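Luciferase-expressing parasites in RBCs, 2% Hct / 0.1% parasitemia final; RPMI 1640 + 0.5% Albumax; 37 C, 5% CO2, one generation; luminescence read-out, lower signal = inhibition.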
LmPK inh: LmPK (Leishmania mexicana) enzyme inhibition. hit rate 0.37% among 290,000. purified LmPK, Kinase-Glo ATP luminescence, 1 h. AID 1721. Potency, µM (doses to about 57.5 µM), hits mostly inhibitors. Q27686
Target sequence (Q27686 whole entry, looked up): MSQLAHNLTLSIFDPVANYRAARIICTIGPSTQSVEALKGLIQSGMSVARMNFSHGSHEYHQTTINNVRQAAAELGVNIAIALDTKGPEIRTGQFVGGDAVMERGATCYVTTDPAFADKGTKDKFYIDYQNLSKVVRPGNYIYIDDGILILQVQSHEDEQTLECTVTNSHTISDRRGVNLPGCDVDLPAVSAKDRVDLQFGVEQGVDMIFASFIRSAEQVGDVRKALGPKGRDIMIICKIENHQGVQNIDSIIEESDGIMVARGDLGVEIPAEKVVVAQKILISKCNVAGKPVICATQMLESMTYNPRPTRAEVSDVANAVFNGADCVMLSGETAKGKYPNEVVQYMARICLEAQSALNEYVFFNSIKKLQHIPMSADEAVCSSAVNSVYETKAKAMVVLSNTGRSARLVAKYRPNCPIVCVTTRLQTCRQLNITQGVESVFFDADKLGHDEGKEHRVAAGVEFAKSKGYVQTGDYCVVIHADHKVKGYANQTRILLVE
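Purified LmPK (0.1 nM) with 0.5 mM PEP and 0.1 mM ADP in imidazole buffer pH 7.2 with MgCl2/KCl, 1 h at room temperature. ATP formed was read by luciferase luminescence and normalized to no-enzyme and uninhibited controls.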
Shiga toxin inh: blocks Shiga toxin action in Vero cells. inhibition, % at 38.7 µM. Vero cells, Shiga toxin protein synthesis inhibition reporter. hit rate 9.2% among 290,000. AID 2315; in the data active = inhibition mostly above about 28%, no sharp cut-off; inactive = mostly below about 43%
Hits are given with their value; - = inactive; ? = inconclusive; . = not tested or not shown; + = active, no number; [ ] = dose if it differs, or a comment. Unless noted, calls follow the shape of the dose curve; as a rule, active = well fitted inhibition curve with a large enough effect; inconclusive = small, poorly fitted or top-dose-only effect, or another doubt; inactive = no such curve, though single readings can be large or run the other way.

SMILES | Pf growth 96h | CHX counter | Pf growth 48h | LmPK inh | Shiga toxin inh
Cc1cc(C)n2ncc(C(=O)O)c2n1 | - | - | - | - | -
Cc1ccc2cc(CCNC(=O)c3ccco3)c(=O)[nH]c2c1C | - | 61 | - | - | +
CCOC(=S)NC(=O)c1sc2ccccc2c1Cl | ? | 32 | - | - | -
O=C(Nc1cccc(S(=O)(=O)N2CCCCCC2)c1)C1CC(=O)N(c2ccc3c(c2)OCCO3)C1 (stereo not given) | - | . | - | . | .
Cc1ccc(S(=O)(=O)C2(C(=O)N3CCCCCC3)CC2)cc1 | 4.1µM | - | - | - | -
O/N=C/c1ccc(OCc2ccccc2)c(Cl)c1 | - | 37 | - | - | 76
COC(=O)c1ccc2c(=O)n(CCN3CCOCC3)c(SCC(=O)Nc3ccc(C)cc3)nc2c1 | 11.7µM | - | - | - | -
CC1(C)CC(=O)C(C=Nc2ccccc2)=C(O)C1 | - | 26.0 | - | - | -
N=C1C(c2nc3ccccc3s2)=C(O)CN1CCCO | . | - | - | - | -
CCN1CCN(c2cc(C)c3cc(NC(=S)N(CC)CC)ccc3n2)CC1 | - | - | 13µM | - | -
CCCN1C(=O)c2ccccc2NC1c1ccc(OC)cc1OC (stereo not given) | . | - | ? | - | -
NC(=O)CC(NC(=O)Cc1ccc(Br)cc1)c1ccc(NCCc2ccccc2F)c([N+](=O)[O-])c1 (stereo not given) | ? | - | ? | - | -
Cc1ccc(C2CC(c3ccc(Br)cc3)=NN2C(=O)CSC2=NN3CCCC(=O)N=C3S2)cc1 (stereo not given) | - | - | 12µM | - | -
CCOC(=O)N(C)S(=O)(=O)c1ccccc1[N+](=O)[O-] | - | - | - | - | -
COc1ccc2oc(C(=O)NCCN3CCOCC3)c(C)c2c1OC | - | 61 | - | ? | 63
O=S(=O)(Nc1cc(Br)cc2cccnc12)c1cccc2ccccc12 | . | - | . | . | -
CO/N=C(/CS(=O)(=O)c1ccc(C)cc1)c1ccc(OC)cc1 | ? | - | . | - | -
Cc1cc(N2CCOCC2)nc2ccc(Cl)cc12 | - | 41 | - | - | 62
CCOC(=O)C(NC(=O)c1ccccc1)(OCC1(CC)COC1)C(F)(F)F (stereo not given) | - | - | - | - | -
CCOc1cccc(CN(CC)CC2CCCN(CCc3cccc(OC)c3)C2)c1O (stereo not given) | - | - | ? | - | .
N/C(=N\OC(=O)CCC1CCCC1)c1ccccn1 | - | 52 | - | ? | 65
Cc1nn(-c2ccccc2)c(Cl)c1/C=N/Nc1nnc(C)c(=O)[nH]1 | ? | - | - | - | -
NNC(=O)c1cc2ccccc2cc1O | - | - | ? | - | -
CCOC(=O)/C(N=Nc1ccc2c(c1)OCO2)=C(\C)O | - | 51 | - | - | 92
CCc1ccc(NC(=O)N(C2CCCCC2)C(C)c2cccnc2)cc1 (stereo not given) | - | 33 | . | - | -
SMILES | Pf growth 96h | CHX counter | Pf growth 48h | LmPK inh | Shiga toxin inh
COc1ccc(C(=O)C2CCCN(Cc3c(O)cccc3OC)C2)cc1OC (stereo not given) | ? | - | ? | - | -
Cc1ccc(SC[C@H](Cc2ccccc2)N2CC[C@@H](C)CCC2=O)cc1 | ? | - | ? | - | -
Cc1ccc(NS(=O)(=O)c2ccc(C(=O)N3CCC3)cc2)cc1 | - | . | ? | . | .
CC(=O)c1cccc(OCC(O)CN2CC=C(c3ccccc3)CC2)c1 (stereo not given) | 1.9µM | - | ? | - | -
C=CCN1C(=O)N/C(=C/c2ccc(N3CCOCC3)o2)C1=O | ? | - | ? | - | -
CSc1cccc(NC(=O)C2CCCN(S(=O)(=O)c3cccs3)C2)c1 (stereo not given) | - | - | ? | - | -
CN1/C(=C\C=C\C2=[N+](C)c3ccc4ccccc4c3C2(C)C)C(C)(C)c2ccccc21 | 0.329µM | - | 1.31µM | 14.1µM | -
CC1(C)CC(=O)c2cc(OCC(=O)N3CCCCCC3)ccc2O1 | 13µM | 57 | ? | - | 80
Clc1ccc([C@H](Cn2ccnc2)OCc2c(Cl)cccc2Cl)c(Cl)c1 | 2.03µM | . | 6.42µM | . | .
CCOc1ccc(-c2cc(CCCC(=O)NCCC(C)C)no2)cc1 | ? | 25 | - | -[11.5 µM] | 134
COC(=O)c1onc(-c2ccccc2)c1C(=O)OC | -[5.75 µM] | - | - | - | -
O=C(CN1C(=O)c2cccnc2Oc2ccc(Cl)cc21)NCCCc1ccccc1 | - | - | ? | - | -
Cc1ccc(C(=O)c2cc([N+](=O)[O-])ccc2N2CCCCC2)c(C)c1 | 13.1µM | - | 11.7µM | - | -
CCCc1cc(C(N)=O)c(NC(=O)c2ccco2)s1 | 0.415µM | 28.5 | - | - | +
CCOc1cc(Br)c(C(=O)O)cc1OC | ? | - | . | - | -
O=C(NC1CC1)c1cc2c(s1)-c1ccccc1OC2 | 13.1µM | 77.3 | . | - | 104.4
CCOc1cc(/C=N\NC(=O)c2c(C)nc3ccccn23)ccc1O | - | 13 | - | - | .
CCOC(=O)C1(CCOc2ccccc2)CCN(Cc2cc(OC)c(O)c(OC)c2)CC1 | - | - | ? | - | -
CCc1nnc(NC(=O)CN2CCCC(C)C2)s1 (stereo not given) | ? | - | - | - | -
COc1cccc(C(=O)OCCN2CCOCC2)c1 | - | - | - | - | 21
CCOC(=O)C1(CCCc2ccccc2)CCN(C(=O)C(C)n2cncn2)CC1 (stereo not given) | - | - | ? | - | -
CC(=O)N1CCC(C(=O)OCc2ccccc2F)(c2ccccc2)CC1 | - | - | - | - | -
COC(=O)c1ccc(-n2c(C)ccc2-c2ccccc2)cc1 | ? | 14 | ? | - | -
CCN(CC)S(=O)(=O)c1ccc2[nH]cc(C(=O)NCCN3CCCCCC3)c(=O)c2c1 | - | - | 1.85µM | - | -
CCCCCCCC(=O)NN=C1CCN(Cc2ccccc2)CC1 | - | - | - | - | -
SMILES | Pf growth 96h | CHX counter | Pf growth 48h | LmPK inh | Shiga toxin inh
Cc1cc(-c2nn(-c3ccccc3F)cc2CN2CCC(C(N)=O)CC2)c(C)s1 | 8.28µM | - | - | - | -
CCOC(=O)C(O)(c1ccc(N(C)C(=O)c2ccc(Cl)c(Cl)c2)cc1)C(F)(F)F (stereo not given) | 10µM | - | ? | - | -
CCC(=O)N1CCN(c2nc(-c3ccc(Cl)cc3)cs2)CC1 | - | 35 | - | - | 63
Cc1ccc(CN2CC(=O)N3[C@H]4c5ccccc5OC[C@@H]4[C@H](c4ccccc4)[C@]3(C)C2=O)cc1 | ? | . | 9.28µM | . | .
C=CC(C)(C)c1[nH]cnc1/C=C1\NC(=O)C(C(C)C)NC1=O (stereo not given) | 2.1µM | - | ? | - | -
CCc1nc2cc([N+](=O)[O-])c([N+](=O)[O-])cc2[nH]1 | - | - | - | - | -
C=CCn1c(SCc2ccc(C(=O)Nc3ccccc3)cc2)nnc1-c1ccccc1 | - | 19 | - | - | -
CCN(CC)S(=O)(=O)c1cccc(-c2nnc(SCC(=O)NCCC3=CCCCC3)n2N)c1 | 12µM | - | - | - | -

High-throughput results as filed in PubChem.
